Reference: PubChem BioAssay AID1508609 (The Scripps Research Institute Molecular Screening Center, 2020)
The campaign covered roughly 6,700 compounds. Fewer than 10 were called active.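 How the source made its calls: active means mean percent activation across replicates above the confirmation screen cutoff of 4.91%; inactive means the rest.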 These entries were drawn from the full list.

target: G-protein coupled receptor 151 (Homo sapiens) (UniProt Q8TDV0); test: GPR151 agonism via beta-arrestin recruitment – cell-based, PathHunter beta-arrestin, luminescence, confirmation (AID 1508609); conditions: GPR151 PathHunter beta-arrestin cells, 90 min, at 11.2 µM, active compounds read high, % of EA-reagent control over plate median
Sequence (Q8TDV0 whole entry, looked up): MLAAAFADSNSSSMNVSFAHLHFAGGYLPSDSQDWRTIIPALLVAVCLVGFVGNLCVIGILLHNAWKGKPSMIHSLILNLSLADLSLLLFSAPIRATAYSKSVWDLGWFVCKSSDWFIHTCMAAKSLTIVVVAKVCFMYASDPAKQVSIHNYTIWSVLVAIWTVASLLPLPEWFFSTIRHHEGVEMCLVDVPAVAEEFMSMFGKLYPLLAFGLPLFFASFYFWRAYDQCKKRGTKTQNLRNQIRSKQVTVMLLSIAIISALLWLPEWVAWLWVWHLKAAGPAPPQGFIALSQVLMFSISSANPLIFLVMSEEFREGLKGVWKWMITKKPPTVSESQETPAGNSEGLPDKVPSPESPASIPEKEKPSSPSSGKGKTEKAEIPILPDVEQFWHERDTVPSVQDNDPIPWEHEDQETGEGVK

activation, inactive:
Cc1nnc(SCC(=O)NCc2ccccc2)s1 -1.41%
CCN(CC)c1nc(Nc2cc(OC)c(OC)c(OC)c2)nc(N2CCOCC2)n1 -0.81%
COc1ccc2c(c1)C=C(CN1CCN(CC3CCCCC3)C(CCO)C1)CO2 (stereo unspecified) 0.99%
COc1ccc(OC)c(NC(=O)CN(c2cccc(C)c2C)S(C)(=O)=O)c1 -1.37%
CCc1cc2c(=O)c(-c3ccc4c(c3)OCCCO4)coc2cc1OC(=O)N1CCOCC1 -0.64%
COc1cc(Nc2cc(N3CCN(c4ccc(F)cc4)CC3)c3noc4c3c2C(=O)c2ccccc2-4)cc(OC)c1OC -0.64%
O=CN1CCN(CCC(=O)Nc2ccccc2)CC1 1.05%
CC1(C(=O)Nc2cccc(C(F)(F)F)c2)CC2c3ccccc3C1c1ccccc12 (stereo unspecified) 0.28%
C=CCN(c1ccc(C(=O)Nc2ccc(OCc3ccccc3)cc2)cc1)S(C)(=O)=O -0.47%
O=C(COc1ccc(S(=O)(=O)NCCc2ccccc2)cc1)NC1CC1 -1.2%
COc1cc(NC(=O)C2CC(c3ccccc3O)=NO2)c(OC)cc1Cl (stereo unspecified) 0.24%
CCCCCC(=O)N/N=C(/C)c1ccc(O)cc1O 0.98%
CCOC(=O)c1sc(NC(=O)CSc2ncccn2)c(C#N)c1C -0.62%
O=C(Cn1nnc2ccccc21)N/N=C/c1c(O)ccc2ccccc12 0.12%
CC(C)CCSc1nc2c(c(=O)n1Cc1ccco1)C1(CCCCC1)Cc1ccccc1-2 0.06%
CN1CCN(c2ccc(-c3nc4ccc(C(=O)NCc5nc6ccccc6[nH]5)cc4s3)cc2)CC1 -0.31%
COc1cccc(C(=O)Nc2sc3c(c2C(N)=O)CCCCCC3)c1 0.1%
COc1ccc(N2C(=O)C3CCCN3C2c2cccc(OC)c2)cc1 (stereo unspecified) -1.45%
CCOc1ccc(/C=C2N=C(/C=C/c3cccc(Cl)c3Cl)OC\2=O)cc1 -0.04%
CCN(CC)S(=O)(=O)c1ccc(N2CCCC2)c(NC(=O)c2ccc([N+](=O)[O-])o2)c1 0.12%
COCCN1C(=O)CC(CC(=O)NCc2nc3ccccc3[nH]2)(c2ccccc2C)C1=O (stereo unspecified) 0.82%
CCc1nn(CCCN2CCN(c3cccc(Cl)c3)CC2)c(=O)n1CCOc1ccccc1 0.13%
CCOC(=O)c1sc2nc(SCC(=O)N(C)Cc3ccccc3)n(Cc3ccc4c(c3)OCO4)c(=O)c2c1C -1.12%
COc1ccccc1C(=O)N/C(=C\c1ccc2c(c1)OCO2)C(N)=O -0.62%
O=C(N/N=C/c1cccc(Cl)c1Cl)c1cccs1 -1.68%
Cc1ccc(NCC(=O)N/N=C\c2ccc(I)o2)cc1 -0.49%
CC1CCN(CC(=O)Nc2ccccc2Cl)CC1 0.1%
CCCOc1ccc([N+](=O)[O-])cc1C=C1C(=O)NC(=O)NC1=O -0.34%
COc1ccc(OC)c(NC(=O)CSc2nnc3[nH]c(=O)c(C)c(C)n23)c1 -0.4%
COc1ccc(C(=O)Cc2cc3ccccc3oc2=O)c(OC)c1 -0.78%
CCc1ccc(-c2ccc(C3CCC(CC)CC3)cc2)nc1 (stereo unspecified) -0.84%
CCc1ccc(S(=O)(=O)NCCOc2cc(N3CCOCC3)ncn2)cc1 0.53%
CCOC(=O)C1=C(CC)OC(N)=C(C#N)C1c1ccc(C(F)(F)F)cc1 (stereo unspecified) -0.53%
CCC[C@@H]1NC(=O)[C@@H]2C[C@H](NCc3nc(-c4ccc(F)cc4)cs3)CN2C1=O 0.46%
CC(C)CC(C(=O)Nc1cccc([N+](=O)[O-])c1)N1C(=O)c2ccccc2C1=O (stereo unspecified) 0.6%
COc1ccc(C(=O)COC(=O)C(Cc2ccccc2)NC(=O)c2ccco2)cc1 (stereo unspecified) 0.8%
CCC1(c2ccc(Cl)cc2Cl)NC(=S)N(c2ccc(C)c(C)c2)N1 (stereo unspecified) 0.75%
CCC(C(=O)N1CCCCC1)n1c(C)c2cnn(-c3ccccc3)c(=O)c2c1C (stereo unspecified) -0.56%
Cc1ccc2cc(C#N)c(SCCO)nc2c1 0.26%
COc1ccc(/C=C(\C#N)C(=O)Nc2cccc(S(=O)(=O)N3CCCCC3)c2)cc1 -1.24%
Cc1ccc(Nc2nc(-c3ccccn3)cs2)cc1C -1%
CC(C)(C)NC(=O)Cc1coc2ccc3ccccc3c12 0.92%
COc1ccc(/C=C(\C#N)C(=O)Nc2ccc(F)cc2)c(OC)c1 0.7%
Cc1ccc(-n2cc(-c3ccccc3)c3c(N4CC(C)OC(C)C4)ncnc32)cc1 (stereo unspecified) 0.03%
COc1cc(/C=N/N=C2/NC(=O)CS2)ccc1OC(=O)c1ccccc1C -0.88%
O=C(CN1C(=O)S/C(=C\c2ccc(Cl)s2)C1=O)Nc1ccccc1F -1.03%
CO[C@@H]1COC(=O)[C@@H](C)COC(=O)[C@H](C)NC(=O)C/C=C/[C@H]1C 0.63%
Cn1c2ccccc2c2nnc(SCC(=O)Nc3ccc(NC(=O)C4CC4)cc3)nc21 0.69%
Cc1nn(C)c(C)c1-c1nc2ncnc(NCCO)c2[nH]1 -0.32%
CCc1nnc2n1N(C(C)=O)C(c1ccc3c(c1)CCCC3)=C(C(C)=O)S2 0.79%
CC(C)(C)OC(=O)N1CCC[C@H](Cn2cc(C(=O)O)nn2)C1 0.63%
Cc1nc2cc(C(=O)NCc3ccc4c(c3)OCO4)ccc2n1-c1ccc(OCc2ccccc2)cc1 -1.41%
CCCCNC(=O)C1(c2ccc(OC)cc2)CCOCC1 -0.13%
CCC(=O)N(CCC(Cc1ccccc1)c1ccc2c(c1)OCO2)Cc1ccc(OC(C)C)cc1 (stereo unspecified) 1.24%
CC(C)c1ccc(Nc2nccn3c(-c4cccc(CO)c4)cnc23)cc1 1.58%
Cc1ccc(S(=O)(=O)NCc2nc3nc(C)cc(C)n3n2)cc1 -1.42%
Nc1cc(=O)nc(SCC(=O)Nc2nccs2)n1-c1ccc(F)cc1 1.67%
c1ccc(NCc2cccc3ccccc23)nc1 -0.81%
COc1ccccc1C1C(C(N)=O)=C(C)Nc2nc(CCCO)nn21 (stereo unspecified) -0.72%
CC1CCN(C(=O)C(NS(=O)(=O)c2ccc3c(c2)oc(=O)n3C)C(C)C)CC1 (stereo unspecified) 0.12%
Cc1cc(=O)[nH]c(SCC(=O)Nc2cccc3ccccc23)n1 -0.05%
COc1cccc(C2SCC(=O)N2c2cccc(C)c2)c1OC (stereo unspecified) 0.31%
CC(C)(C)C1CCC(=NNC(=O)C(=O)NCCc2ccccc2)CC1 (stereo unspecified) 1.36%
C#CCOc1ccc(Br)cc1/C=C1\NC(=S)N(C)C1=O -0.05%
Cc1ccc(NC(=O)CCn2c(=O)oc3ccccc32)cc1Cl 0.81%
C(=N\N1CCN(c2ccccn2)CC1)/C1=C(N2CCOCC2)C(=C/c2ccccc2)/CC1 0.86%
CC(C)(C)C1(O)CCN2C[C@H]3c4ccccc4CCc4cccc(c43)[C@@H]2C1 (stereo partly specified) -0.56%
CCOCCCNC(=O)NC1CCN(c2nc3ccccc3s2)CC1 0.63%
CCOC(=O)Cc1coc(NC(=O)c2ccc(Cl)cc2)n1 1.26%
CC(C)C(=O)NNS(=O)(=O)c1ccc([N+](=O)[O-])cc1 -0.02%
N#Cc1ccc(N2CCN(CCCNC(=O)Nc3ccccc3)CC2)cc1 -0.19%
O=C1Cc2cc(S(=O)(=O)Nc3cccc(Cl)c3)cc3c2N1CCC3 0.12%
COc1cccc(NC(=O)CN(C)S(=O)(=O)c2ccc3c(c2)SCC(=O)N3)c1 -0.01%
CCNc1nc(NC(C)C)nc(OCCOC(C)=O)n1 -0.68%
OCc1ccccc1CNc1ccc(F)cc1 0.05%
COCCNCCOc1ccc(C(C)(C)C)cc1 -1.21%
CCN(CC)C1CCN(C(=O)c2cc(COc3ccc4ncccc4c3)on2)C1 (stereo unspecified) -1.18%
COc1ccc(-c2cc(N)n(S(=O)(=O)c3ccccc3)n2)c(OC)c1 -0.31%
COc1cc2nc(-c3ccc4c(c3)C(=O)N(CCC(C)C)C4=O)oc(=O)c2cc1OC 0.42%
COc1ccc(Nc2nc(-c3ccc(F)cc3)cs2)c(OC)c1 -0.04%
CCCN1C(=O)c2ccc(C(=O)Nc3ccc(C(C)=O)cc3)cc2C1=O 0.09%
CC(C(=O)NCCN1CCOCC1)n1c2ccccc2c2cn[nH]c(=O)c21 (stereo unspecified) -0.57%
c1ccc2sc(-c3cnc4ccc(NC5CCOCC5)nn34)cc2c1 -1.36%
O=C(COc1ccc(Br)cc1CO)NCC(F)(F)F 0.36%
CCOc1ccc(NC(=O)N2CCN(CC)CC2)cc1 0.34%
CCc1ccc(N2N=C(C)/C(=C\c3ccc(-c4ccc5c(c4)C(=O)NC5=O)o3)C2=O)cc1 -0.14%
O=S(=O)(NCc1csc(-c2cccnc2)n1)c1ccc2ccccc2c1 0.68%
CCN1/C(=C/c2ccc3cc(C)ccc3[n+]2CC)Sc2ccc(-c3ccccc3)cc21 -0.55%
Cc1ccc(NC(=O)Cn2cc(-c3ccccc3)c(N3CCOCC3)n2)c(C)c1 -0.77%
CC1CCCCN1C(=O)c1cc2c(=O)n(C)c3ccccc3c2s1 (stereo unspecified) 0.54%
COc1cccc(/C=C2/C(=O)NC(=O)N(c3ccccc3F)C2=O)c1 0.99%
